697 NFkB inh: lowers PMA/ionomycin-induced NF-kB signal in 697 B cells; inhibition, % at 4 µM; 697 B-cell NF-kB luciferase reporter, 16 h; actives 0.33% (n = 330,000); in the data active = inhibition above about 35%
Jurkat NFkB inh: inhibitors of the PMA/ionomycin-induced NF-kB reporter in Jurkat cells; PMA/ionomycin-induced NF-kB luciferase reporter, luminescence; inhibition, % at 4 µM; actives 0.53% (n = 330,000); AID 435003; in the data active = inhibition above about 50%
TMEM16A inh: blocks the mouse calcium-activated chloride channel TMEM16A; Q8BHY3; normalized B-score (activity score, 25-100; higher = stronger inhibition) at 10 µM; actives 1.2% (n = 310,000); AID 588511; HEK293 TMEM16A/YFP iodide influx fluorescence, ionomycin;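 active = ratio plate-corrected score three or more library SD toward inhibition, starting fluorescence score within five deviations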;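 also: score derived from kinetic fluorescence span divided by baseline fluorescence per well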
KLF5 inh: suppresses KLF5 promoter-driven expression. inhibition, % at 5 µM. DLD-1 KLF5 promoter-luciferase reporter, luminescence. actives 0.23% (n = 290,000);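 active = inhibition above a per-plate limit of that plate's mean compound inhibition plus 3 SD, cut at about 60% in these data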;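 also: 0% = DMSO wells and 100% = LY294002 at 200 µM; higher means less KLF5 promoter-driven luciferase light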
aSyn 5UTR inh: 5' untranslated region of α-synuclein, MLPCN primary screen | alpha-synuclein 5'UTR reporter, inhibitor activity | inhibition, % (tested at 7.5 µM) | actives 0.82% (n = 300,000) | AID 1813; in the data active = inhibition above about 60%;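 also: H4 neuroglioblastoma cells stably carrying SNCA 5'UTR luciferase fusion; 0% = DMSO wells and 100% = positive control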
ANO1 activ: activators or potentiators of mouse TMEM16A chloride channel; HEK293 TMEM16A/YFP-H148Q/I152L, iodide quench fluorescence; hits give low values; B-score at 10 µM; actives 0.3% (n = 340,000); AID 623877;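 active = fluorescence-ratio B-score plate-corrected deviation score at least 3 library SD below zero, with starting fluorescence score within 5 deviations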;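 also: channel opened by trigger with iodide after compound preincubation; score built on the fluorescence ratio of max minus min over baseline; more negative score means more quench and so TMEM16A activation or potentiation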
KLF5 confirm: KLF5 inhibition, confirmation assay. shares compounds with KLF5 inh. DLD-1 KLF5 promoter firefly luciferase reporter, luminescence. inhibition, % at 4 µM. actives 79% (n = 610). AID 1834;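 active = inhibition above a set limit taken from the earlier primary screen, cut at about 63% in these data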;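 also: 0% = DMSO wells and 100% = LY294002 at 200 µM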
IEC-6 tox: rat IEC-6 cytotoxicity, KLF5 inhibitor counter-screen | shares compounds with KLF5 inh | IEC-6 rat intestinal cells, viability luminescence | inhibition, % at 4 µM | actives 56% (n = 610) | AID 1905; in the data active = inhibition above about 23%;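 also: cells exposed to compounds for 48 hours before viability read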
Numbers without * were called inactive; i = inactive; · = no result shown. Shown are actives, neighbours in structure and some others; about 2.5% of the full set was active somewhere.

SMILES	697 NFkB inh	Jurkat NFkB inh	TMEM16A inh	KLF5 inh	aSyn 5UTR inh	ANO1 activ	others
O=c1[nH]c(N2CCN(Cc3ccc4c(c3)OCO4)CC2)nc2c1CCC2	18.2	4.8	i	-16.3	·	i
CN1CCN(CC#CCOc2ccc(Cl)cc2)CC1	4.4	-33.1	i	-22.7	-5.6	i
Cc1ccc(CCN2CC(C(=O)N3CCC4(CC3)OCCO4)CC2=O)cc1 (centres undefined)	9.6	15.5	i	-15.0	-1.1	i
COC1C(OC(=O)c2ccc(C)[nH]2)C(O)C(Oc2ccc3c(O)c(NC(=O)c4ccc(O)c(CC=C(C)C)c4)c(=O)oc3c2Cl)OC1(C)C (centres undefined)	9.2	11.2	100*	-1.7	·	i
CCCCNS(=O)(=O)c1ccc(OCC(=O)N2CCN(Cc3ccc4c(c3)OCO4)CC2)cc1	-12.9	20.2	i	-0.8	7.7	-4.72*
CC(=O)N1CCCSC1=Nc1ccccc1	-1.8	3.0	i	12.9	16.7	-29.8*
CC(=O)O[C@@H]1/C=C/[C@](C)(O)C[C@@H](C)C/C=C/[C@H]2[C@@H]3O[C@]3(C)[C@@H](C)[C@H]3[C@H](Cc4ccccc4)NC(=O)[C@@]312	28.5	-10.0	i	·	113.8*	·
CC(C)(C)n1cc(C(=O)c2ccccc2OCCCF)cn1	-7.9	5.2	i	-33.6	-0.2	i
CSc1cccc(NP2(=O)OCC(C)([N+](=O)[O-])CO2)c1 (centres undefined)	·	·	·	·	·	i
C[C@]12CC(=CO)C(=O)C[C@@H]1CC[C@@H]1[C@@H]2CC[C@@]2(C)[C@H]1CC[C@]2(C)O	·	·	·	-31.4	·	·
O=C(Cn1ncc2c3ccccc3n(Cc3ccccc3)c2c1=O)N1CCC2(CC1)OCCO2	·	·	·	-39.8	·	·
O=Cc1cn(Cc2ccc(F)cc2)c2ccccc12	7.8	17.5	i	-22.8	70.7*	i
COc1ccc(O)c2c(=O)c3c(OC)cc4c(c3oc12)C1C=COC1O4 (centres undefined)	26.9	1.0	i	1.8	94.0*	i
C[C@H]1O[C@@H](O[C@H]2[C@@H](O)C[C@H](O[C@H]3[C@@H](O)C[C@H](O[C@H]4CC[C@@]5(C)[C@H](CC[C@@H]6[C@@H]5CC[C@]5(C)[C@@H](C7=CC(=O)OC7)CC[C@]65O)C4)O[C@@H]3C)O[C@@H]2C)C[C@H](O)[C@@H]1O	·	·	·	100.0*	·	·
Cc1cccc(N2CCc3c2nc2ccccc2c3N)c1	16.1	-7.2	i	-19.7	-34.0	i
C[C@H]1O[C@@H](OC2CC[C@]3(C=O)[C@H]4CC[C@]5(C)[C@@H](C6=CC(=O)OC6)CC[C@]5(O)[C@@H]4CC[C@]3(O)C2)CC2OC(C)(C)OC21 (some centres undefined)	·	·	i	109.8*	95.7*	i
O=C(CF)N(O)c1ccc(C=Cc2ccccc2)cc1	·	·	·	·	·	i
C[C@H]1[C@H](OC(=O)CCC(=O)NCc2ccc(C(=O)O)cc2)O[C@@H]2O[C@@]3(C)CC[C@H]4[C@H](C)CC[C@@H]1C24OO3	14.8	9.0	i	79.7*	-0.3	i	KLF5 confirm=84.2*;IEC-6 tox=25.6*
CCCN(CC#CCOc1ccc(OC)cc1)CCC	8.0	7.6	i	-23.4	-4.0	-16.4*
Cn1nccc1C(=O)N1CCC2(CC1)OCCO2	5.1	9.7	i	-23.1	0.3	i
O=CC(Cl)P(=O)(N1CCCCC1)N1CCCCC1 (centres undefined)	21.1	8.1	i	-9.6	-11.8	i
COc1ccccc1N1C(=O)NC(=O)C2(Cc3cc(C)ccc3N(C)C2)C1=O (centres undefined)	3.8	-13.6	i	-8.4	-28.4	i
Cc1cccc(-n2c(O)c(/C=C3/C(c4ccccc4)=Nc4ccccc43)c(=O)[nH]c2=O)c1	-92.6	44.9	i	23.0	-174.0	i
O=c1c(C=Nc2cccnc2Cl)c(O)n(CCCCl)c(=O)n1C1CCCCC1	-16.3	-20.1	i	5.8	-2.0	i
Fc1ccc(C(OCCN2CCN(CCCc3ccccc3)CC2)c2ccc(F)cc2)cc1	-1.9	16.6	i	·	105.9*	i
SMILES	697 NFkB inh	Jurkat NFkB inh	TMEM16A inh	KLF5 inh	aSyn 5UTR inh	ANO1 activ	others
COC(=O)C1=C(C(=O)OC)C2OC1c1cc3ccccc3cc12	·	·	·	·	·	-4.86*
CCOc1ccccc1N=C1SCCCN1C	15.2	9.2	i	-8.3	13.4	i
CC/C(=N\NC(=O)c1ccccc1O)c1c(O)n(C2CCCCC2)c(=O)[nH]c1=O	-0.4	10.1	i	-42.5	-15.1	i
CCC(C)N=Cc1c(O)n(-c2ccccc2)c(=O)[nH]c1=O (centres undefined)	-9.8	1.1	i	-14.1	13.1	i
C[N+](C)(C)CC#CCN1CCCC1=O	-11.5	14.7	i	·	4.7	-7.93*
COc1c(/C=C2/C(=O)NC(=O)N(C)C2=O)c(CCN(C)C(=O)c2ccccc2)cc2c1OCO2	2.0	-5.4	i	-17.6	-3.0	i
COc1cc(/C=C/c2nc3ccccc3c(=O)n2-c2ccccc2O)ccc1O	34.5	1.2	i	6.5	-13.1	i
Cc1cc(=O)oc2cc(OCC(=O)N3CCN(C(C)c4ccccc4)CC3)c(Cl)cc12 (centres undefined)	11.5	20.1	·	·	·	-41.9*
O=C(c1ccc(Cl)cc1)C1CCCN(Cc2ccc3ncccc3c2)C1 (centres undefined)	-22.5	6.6	25*	-23.2	1.7	i
CCN(CC)C(=O)c1ccc(NC(=O)c2cccc(S(=O)(=O)N3CCN(Cc4ccccc4)CC3)c2)cc1	-21.4	10.3	25*	·	13.8	i
O=Cc1cn(Cc2ccc([N+](=O)[O-])cc2)c2ccccc12	22.6	7.0	i	0.5	72.5*	i
O=C(Cn1ncc2c3ccccc3n(Cc3ccccc3F)c2c1=O)N1CCC2(CC1)OCCO2	-12.4	9.3	i	-15.2	-9.6	-20.6*
CC12CCC3C(CCC4(O)CC(O)CCC34C=O)C1(O)CCC2C1=CC(=O)OC1 (centres undefined)	·	·	·	·	·	i
Cc1c2ccncc2c(C)c2c1[nH]c1ccccc12	-240.0	-16.5	i	4.0	114.1*	i
COc1cc(/C=C/c2nc3ccccc3c(=O)n2-c2cccc(O)c2)ccc1O	26.1	-1.1	i	4.0	22.2	-5.23*
NC12CN3CN(CN(C3)C1)C2 (tested in a mixture with another compound)	16.6	9.4	i	13.1	-3.4	i

Screens: PubChem BioAssay, several laboratories
